“And” between values parts separate entries of the source, which are not always exact repeats. Equal values may be shown once. Compounds without any hit were thinned out: in the full panel of roughly 83,000, 20% have a hit.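 48-hour exposure, single concentration, 96-well plates; percent growth endpoint where 0 means no net growth. Active: below 10.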 The source made the active and inactive calls.
Tested on: MDA-MB-468 breast
Test: NCI-60 one-dose screen, 48 h (100 = growth as untreated, 0 = no growth, -100 = all killed)
Details: 10 µM unless noted

Structure (SMILES)	growth
Cc1[nH]c(C(=O)Nc2ccccc2OCc2cccc(C(=O)NCCN)c2)c(Cl)c1Cl	10.7% (inactive)
O=c1sn(-c2cccc3ccccc23)c(=O)n1Cc1ccccc1	106% (inactive)
C[C@H](Oc1cc(-c2cnn(C3CCNCC3)c2)cnc1N)c1c(Cl)ccc(F)c1Cl	34.9% (inactive)
CC(C)=CCC[C@](C)(O)[C@H]1CC[C@]2(C)[C@@H]1CC[C@@H]1[C@@]3(C)Cc4nccnc4C(C)(C)[C@@H]3CC[C@]12C	69.4% (inactive)
CN(C)C[C@@H]1CCn2cc(c3ccccc32)C2=C(C(=O)NC2=O)c2cn(c3ccccc23)CCO1	23.3% (inactive)
NC(Cc1ccc(O)cc1)C(=O)N/N=C/c1ccccc1O (stereo not given)	108% (inactive)
O=C(Nc1cc(Cl)ccc1O)c1ccc(Nc2ccnc(C(F)(F)F)c2)cc1	58.7% (inactive)
CCCCn1c(C)nc2cc(Nc3nc(Cl)nc4nc[nH]c34)ccc21	44.3% (inactive)
CCOC(=O)c1c(C)nc2c(c1N)/C(=C/c1ccccn1)C(=O)N2Cc1ccccc1	-49.5% (active)
CCCc1cc(NC)nc(S(=O)(=O)CC)n1	119% (inactive)
C#CC#CC#CC#CC#CC#CC#CC#CC[C@H]1OC[C@@H](COC(=O)O[C@@H](C(=O)O[C@H]2C[C@@]3(O)[C@@H](OC(=O)c4ccccc4)[C@@H]4[C@]5(OC(C)=O)CO[C@@H]5C[C@H](O)[C@@]4(C)C(=O)[C@H](OC(C)=O)C(=C2C)C3(C)C)[C@@H](NC(=O)c2ccccc2)c2ccccc2)O1	14.2% (inactive)
CN1CCN(C(=O)C(C)(C)c2ccc(C(=O)Nc3cn4cc(-c5ccncc5)ccc4n3)cc2)CC1	-16.2% (active)
COC(=O)[C@H](Cc1cn(C)cn1)NC(=O)[C@H](Cc1c[nH]c2ccccc12)NC(=O)Nc1cc(C(F)(F)F)cc(C(F)(F)F)c1	-75.7% [100 µM] (active)
C/C(=C(/c1ccc(Cl)cc1)c1ccc(OCCN2CCCC2)cc1)c1ccc(Cl)cc1	91.1% (inactive)
C/C=C\COc1cc(C)c(Cl)cc1Cl	91.5% (inactive)
CC1(C)Oc2cc3oc(=O)ccc3cc2C[C@@H]1OCCOS(=O)(=O)c1ccc(C#N)cc1	90.6% (inactive)
Cc1ccc(NS(=O)(=O)c2ccc(C)cc2)cc1	94.4% (inactive) and 87.3% (inactive)
O=S(=O)(NCc1ccccc1)c1ncnc2nc[nH]c12	108% (inactive)
CCc1c(Cl)nc(N)nc1Nc1ccc(C)c(C)c1	83.2% (inactive)
O=C(NCCNc1nccc(Nc2ccc(S(=O)(=O)Nc3ccccn3)cc2)n1)c1cccc([N+](=O)[O-])c1	105% (inactive)

Structure (SMILES)	growth
CC(C)NCC(O)COc1ccc(CCOCC2CC2)cc1 (stereo not given)	103% (inactive)
C=C(C)[C@@H]1CC[C@]2(C(=O)O)CC[C@]3(C)[C@H](CC[C@@H]4[C@@]5(C)C/C(=C/c6ccco6)C(=O)C(C)(C)[C@@H]5CC[C@]43C)[C@@H]12	-27.1% [100 µM] (active)
CC(C)CSc1nc(NN)c(C#N)c(-c2ccc(F)cc2)n1	85.2% (inactive)
CCN(CCCNC(=O)Cc1cc(=O)oc2cc(N(C)C)ccc12)CCNc1ccnc2cc(Cl)ccc12	52% (inactive)
COc1ccc2cc(C3=CC(=O)CCC3)ccc2c1	100% (inactive)
O=C1/C(=C/c2ccc(Br)cc2)C=C(c2ccccc2)N1CCc1ccccc1	45% (inactive)
COc1ccc(-c2nnc(COc3ccc(Cl)cc3Cl)o2)cc1OC	71.9% (inactive)
NC(=O)c1c(NC(=O)c2cccs2)sc2c1CCC(=O)C2	65.2% (inactive)
CCOC(=O)c1c(NC(=O)C2CCCCC2C(=O)O)sc2c1CCCC2 (stereo not given)	103% (inactive)
COc1ccc2c(c1)c(-c1nonc1-c1cn(C)c3ccccc13)cn2C	13.9% (inactive)
Oc1c(Br)cc(Br)c2ccc(Cn3cc(-c4ccccc4C(F)(F)F)nn3)nc12	72.4% (inactive)
COc1cc2ncnc(Nc3ccc4c(cnn4C(=O)Nc4ccccc4)c3)c2cc1OC	52% (inactive)
CCOC(=O)C(C)(c1ccccc1)c1ccccc1	109% (inactive)
COc1ccc(/C=C/C(=O)c2cc3c(N)c(C(=O)Nc4ccccc4C)sc3nc2C)cc1	16.3% (inactive)
Cn1c2ccccc2c2c3[nH][nH]c(=O)c3c3c4ccccc4[nH]c3c21	49.5% (inactive)
Cc1nnc(-c2cc3c(ccc4ccccc43)oc2=O)c2cn(-c3ccc(Cl)cc3)nc12	96.4% (inactive)
C1CCC([PH+](C2CCCCC2)C2CCCCC2[PH+](C2CCCCC2)C2CCCCC2)CC1.[Au].[CH-]1CCCCC1C1CCCC[N-]1 (stereo not given)	-33.9% (active)
CCCCCCCCCCCCCCCCCC(=O)OCCCCCCC	114% (inactive)
COc1cccc(C(=O)NC(c2ccc(C)cc2)c2cc(Cl)c3cccnc3c2O)c1 (stereo not given)	-8.72% (active)
COc1ccc2c(c1)C(=O)/C(=C/c1ccc(O)cc1)O2	-28.5% (active)

Source: PubChem BioAssay (NCI)
